High-throughput results from PubChem.
G9a block: inhibitors of human histone lysine methyltransferase G9a; Q96KQ7; G9a H3K9 monomethylation, AlphaScreen, 2 h; Potency, µM (doses to about 102 µM), actives largely listed as inhibitors; hit rate 8.8% among 350,000; AID 504332; note: nearly all actives have a fitted effect of over 75% in size
Target sequence (Q96KQ7 913-1193 limits assumed): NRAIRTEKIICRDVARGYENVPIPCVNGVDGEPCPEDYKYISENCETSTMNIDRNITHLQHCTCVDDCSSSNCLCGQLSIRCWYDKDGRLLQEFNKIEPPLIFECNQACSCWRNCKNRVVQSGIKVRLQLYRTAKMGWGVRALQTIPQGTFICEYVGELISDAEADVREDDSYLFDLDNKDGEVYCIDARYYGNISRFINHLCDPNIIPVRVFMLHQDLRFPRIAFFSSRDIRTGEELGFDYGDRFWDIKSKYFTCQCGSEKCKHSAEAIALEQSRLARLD
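Quantitative HTS format: methyltransferase activity on a biotin-tagged H3K9 peptide is measured by AlphaScreen, using a rabbit anti-monomethyl-H3K9 antibody with streptavidin donor and anti-IgG acceptor beads. Final levels are 20 nM enzyme, 500 nM peptide, 20 uM SAM; 2 h RT.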
MmCpn inh: M. maripaludis TRiC chaperonin inhibition; purified Mm-Cpn ATPase, ADP Transcreener TR-FRET; Potency, µM (series often up to 76.9 µM), most hits filed as inhibitors; hit rate 0.031% among 330,000; AID 504842; note: nearly all actives have a fitted effect of over 80% in size
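Quantitative HTS used 25 nM Mm-CPN and 10 uM ATP in magnesium/KCl Tris buffer, pH 7.4, with 1 mM DTT. Hydrolysis ran 30 min at 37°C; ADP was read by HTRF.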
CCT modulator: changes cytosolic chaperonin activity; activity change, % (no concentration beside the values), hits read low; purified chaperonin ATPase assay, HTRF ADP detection, 30 min; hit rate 0.3% among 360,000; in the data active = activity change below about -30%
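Enzyme 40 or 20 nM (batch-dependent) in Tris pH 7.4/KCl/MgCl2/DTT; cpd 76 uM single point; ATP 10 uM; 30 min 37 °C; Transcreener ADP HTRF detection, 30 min RT; ratio 665/615.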
PLK1 PBD block: inhibitors of human PLK1 polo-box domain binding; Plk1 PBD binding of FITC phosphopeptide, fluorescence polarization; P53350; Potency, µM, actives largely listed as inhibitors; hit rate 2.8% among 360,000; note: series mostly up to about 57 µM; nearly all actives have a fitted effect of over 65% in size
Sfp inh: inhibitors of Bacillus subtilis Sfp phosphopantetheinyl transferase. Q9F4F7. Biochemical Sfp PPTase activity, qHTS. Potency, µM, actives largely listed as inhibitors. hit rate 3.5% among 310,000. AID 1490;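 note: the enzyme is Sfp with the accession as filed and its product quenches rhodamine fluorescence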
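Fluorescence-quenching assay with 15 nM Sfp, 5 uM rhodamine-CoA and 12.5 uM BHQ-2-labelled ybbR peptide in pH 7.6 Hepes/MgCl2 buffer. Enzyme was pre-incubated with compound for 15 min at room temperature. Rate was taken from the 30-min fluorescence change (525/598 nm).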
VDR inhibitor: blocks the human vitamin D receptor | P11473 | VDR-SRC2-3 peptide fluorescence polarization, 2 h | Potency, µM, most hits filed as inhibitors | hit rate 0.93% among 400,000
Target sequence (P11473 whole entry, looked up): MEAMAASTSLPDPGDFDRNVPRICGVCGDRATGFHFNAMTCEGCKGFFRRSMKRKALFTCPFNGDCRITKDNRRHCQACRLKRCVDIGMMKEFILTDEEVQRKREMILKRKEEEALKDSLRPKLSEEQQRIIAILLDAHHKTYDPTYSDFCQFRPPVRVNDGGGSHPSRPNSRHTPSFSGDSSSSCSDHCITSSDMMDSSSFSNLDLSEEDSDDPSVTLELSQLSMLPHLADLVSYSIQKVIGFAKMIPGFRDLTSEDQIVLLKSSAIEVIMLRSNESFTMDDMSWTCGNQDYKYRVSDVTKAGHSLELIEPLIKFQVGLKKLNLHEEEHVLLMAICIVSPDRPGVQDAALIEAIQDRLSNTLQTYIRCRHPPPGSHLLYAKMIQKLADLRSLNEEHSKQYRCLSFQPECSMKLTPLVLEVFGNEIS
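Two reagent solutions held at 4 deg C in the dark were dispensed, compounds pinned at 23 nl, and the mixture incubated 2 h at room temperature. Read-out: fluorescence polarization of VDR–SRC2-3 peptide binding.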
Of the large screens only hits and unclear results are named; the others gave an inactive call; ! = not confirmed by another sample. In the library only some 10% were active in any assay of this set; here they are far more common. Unless noted, calls come from the whole dose curve; as a rule, active = well fitted curve in the direction sought with a large enough effect; inconclusive = small, poorly fitted or top-dose-only effect, or another doubt; inactive = no such curve, though single readings can be large; an effect the other way counts as inactive or inconclusive.

CCOc1ccc(NC(=O)CCS(=O)(=O)c2ccc(Br)s2)cc1	G9a block inconclusive (no result: MmCpn inh, CCT modulator, PLK1 PBD block, Sfp inh)
O=C(CCSc1nnc2ccc3ccccc3n12)Nc1ccc(F)cc1	PLK1 PBD block 29.9µM
CC(C)=CCC1=C(O)c2ccccc2C(=O)C1=O	G9a block inconclusive, VDR inhibitor 25.1µM (no result: MmCpn inh, CCT modulator, PLK1 PBD block)
CC12CCC(C/C1=N\N=C1\NC(=O)/C(=C\c3cccc(Br)c3)S1)C2(C)C (configuration not stated)	G9a block 1.3µM, PLK1 PBD block 30µM
CCOCCCNC(=O)c1c[nH]c2ccc(OCC)cc2c1=O	PLK1 PBD block 30µM, VDR inhibitor inconclusive
CCCCN(C(=O)NC(=O)C1=C(N2CCOCC2)/C(=C/c2ccccc2)CC1)S(C)(=O)=O	G9a block inconclusive, PLK1 PBD block 34µM!
Cc1c(CCC(=O)NCc2cccc(Cl)c2)c(=O)oc2c(C)c(O)ccc12	none (no result: MmCpn inh, CCT modulator, PLK1 PBD block, Sfp inh)
COc1cccc(/C=C2\SC(=S)N(CCCC(=O)Nc3ccc(C(=O)O)cc3)C2=O)c1	none (no result: G9a block)
CCC(=O)Nc1ccc2nc3c(=O)[nH]c(=S)[nH]c3nc2c1	G9a block 32µM, PLK1 PBD block inconclusive
Clc1cccc(/C(Cc2nc3ccccc3[nH]2)=N\Nc2ccccc2)c1	G9a block 6.3µM
COc1cc(C(=O)NNC(=S)NC(=O)c2ccccc2C)cc(OC)c1OC	G9a block inconclusive
CCCn1c(=O)c(C(=O)Nc2ccccc2C)c(O)c2ccccc21	G9a block inconclusive, Sfp inh 35.5µM
COc1ccccc1N1CCN(CCCCOc2c(OC)cccc2OC)CC1	G9a block inconclusive
CCOC(=O)c1noc2ncn(Cc3ccc([N+](=O)[O-])cc3)c(=O)c12	none (no result: MmCpn inh, CCT modulator, PLK1 PBD block, Sfp inh)
COc1cc(CNCc2ccncc2)cc(Br)c1OCc1ccccc1F	none
O=C(CCC(=O)N1CCOc2ccc(Cl)cc21)NCCCN1CCN(c2ccccc2F)CC1	G9a block 89µM
CC[C@H](CO)Oc1cc(NCc2cccc(N)c2)c2ncn(C(C)C)c2c1	none (no result: G9a block, MmCpn inh, Sfp inh, VDR inhibitor)
CCc1ccc([C@@H]2CC=C(C(=O)O)[C@H](c3ccc(Cl)cc3)N2S(=O)(=O)c2ccc(C)cc2)cc1	PLK1 PBD block inconclusive (no result: Sfp inh)
C/C(CCC(C)C)=N\NC(=S)Nc1cc(S(=O)(=O)N2CCOCC2)ccc1N1CCOCC1	G9a block 25µM
O=C(CNCC1CCCCC1)Nc1ccc(N2CCCCC2)cc1	G9a block 22µM, Sfp inh inconclusive (no result: CCT modulator, PLK1 PBD block, VDR inhibitor)
O=C(CSCCO)Nc1cccc(C(F)(F)F)c1	none
COCC(C)NCc1cccc2ccccc12 (configuration not stated)	G9a block 32µM
C[C@H](NC(c1cccc2nc(O)c(O)nc12)P(=O)(O)O)c1ccc(Br)cc1 (some centres not stated)	none (no result: G9a block, MmCpn inh, CCT modulator, PLK1 PBD block)
C=CCSc1nc2c(c(=O)[nH]c(=O)n2C)n1Cc1ccc(C)cc1	G9a block 14µM, PLK1 PBD block 21µM
CCOCCCNC(=S)N(CCO)Cc1cc2cc3c(cc2[nH]c1=O)OCCO3	Sfp inh 56µM
CC(=O)c1cccc(NS(=O)(=O)c2cc(-c3onc(C)c3C)ccc2C)c1	none (no result: MmCpn inh, CCT modulator, PLK1 PBD block, Sfp inh)
CCCC(=Nc1ccccc1)C1=C(O)C(C(=O)OC)C(C)(C)CC1=O (configuration not stated)	G9a block inconclusive
CCOC(=O)/C=C1\SCC(=O)N1CC(=O)NC(C)c1ccccc1 (configuration not stated)	none
O=C(NCCc1csc(-c2cccc(F)c2)n1)c1cccs1	none (no result: MmCpn inh, CCT modulator, PLK1 PBD block, Sfp inh)
Cc1ccccc1OCC(=O)Nc1ccc(C(=O)OCc2cc(=O)n3c(C)csc3n2)cc1	none (no result: MmCpn inh, CCT modulator, PLK1 PBD block, Sfp inh)
Cc1ccc(C)c(Nc2nn3c(=O)c4ccc(C(=O)NCc5cccs5)cc4nc3s2)c1	none (no result: MmCpn inh, CCT modulator, PLK1 PBD block, Sfp inh)
Cc1ccc(NC(=O)CN2C(=O)S/C(=C\c3ccc(C(=O)O)cc3)C2=O)cc1	none
COc1ccc(C2/C(=C(/O)c3ccc4c(c3)CC(C)O4)C(=O)C(=O)N2CCCn2ccnc2)cc1 (configuration not stated)	G9a block inconclusive
Cc1nc(Nc2cnc(/C=C/c3cc(C(=O)Nc4cccc(C(F)(F)F)c4)ccc3C)cn2)cc(N2CCNCC2)n1	G9a block 32µM, Sfp inh 50µM
COc1ccc(NC(=O)[C@@H](c2ccccc2)N2Cc3ccccc3C2=O)cc1OC	none (no result: MmCpn inh, CCT modulator, PLK1 PBD block, Sfp inh)
COC(=O)c1ccc(NC(=O)CCS(=O)(=O)c2ccc(Br)cc2)cc1	G9a block 56µM!
Cc1ccn2c(NCc3ccccc3)c(-c3cccs3)nc2c1	none
C=CCSC1=C(C#N)C(c2ccc(OCC)cc2)CC(=O)N1 (configuration not stated)	G9a block inconclusive, Sfp inh 79µM, VDR inhibitor inconclusive
C#CCOC(=O)NC(/C=C/CCCC)c1ccccc1 (configuration not stated)	none (no result: G9a block, MmCpn inh, CCT modulator, PLK1 PBD block, VDR inhibitor)
FC(F)(F)c1ccccc1/C=N/Nc1ccccn1	G9a block inconclusive, Sfp inh 79µM
CSc1ncc(C(=O)N2CCN(c3ccc(Cl)cc3)CC2)c(C)n1	none (no result: MmCpn inh, CCT modulator, PLK1 PBD block, Sfp inh)
COc1cc(-c2nnc(-c3ccco3)o2)ccc1OCc1ccccc1	none
Cc1cccc(CN2CCC(CNC(=O)Cn3ncc4c([nH]c5ccc(C)cc54)c3=O)CC2)c1	none (no result: MmCpn inh, CCT modulator, PLK1 PBD block, Sfp inh)
CCc1ccc(O)c(N=Cc2ccccc2O)c1	G9a block inconclusive
Cc1nc(SCc2cccc(F)c2)c2oc3ccccc3c2n1	Sfp inh 40µM
C=CCn1c(=O)c(C(=O)NCCNCC)c(O)c2ccccc21	G9a block inconclusive
COc1ccc(-n2c(=O)c(-c3cn(C)c4ccccc34)nc3cnc(N4CCOCC4)nc32)cc1	none (no result: MmCpn inh, CCT modulator, PLK1 PBD block)
Cc1sc2ncnc(Nc3ccc(N4CCOCC4)cc3)c2c1-c1ccccc1	G9a block 28.2µM, Sfp inh inconclusive
